# Only a selection was taken, and hits are over-represented in it overall.
# TbREL1 primary: TbREL1 inhibition, primary screen. P86926. TbREL1 RNA ligation, FRET fluorescence. inhibition, % at 9.66 µM. actives 0.49% (n = 89,000);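 active = inhibition above the mean inhibition across all screened compounds plus 3 SD, cut at about 11% in these data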
# Target sequence (P86926 whole entry, looked up): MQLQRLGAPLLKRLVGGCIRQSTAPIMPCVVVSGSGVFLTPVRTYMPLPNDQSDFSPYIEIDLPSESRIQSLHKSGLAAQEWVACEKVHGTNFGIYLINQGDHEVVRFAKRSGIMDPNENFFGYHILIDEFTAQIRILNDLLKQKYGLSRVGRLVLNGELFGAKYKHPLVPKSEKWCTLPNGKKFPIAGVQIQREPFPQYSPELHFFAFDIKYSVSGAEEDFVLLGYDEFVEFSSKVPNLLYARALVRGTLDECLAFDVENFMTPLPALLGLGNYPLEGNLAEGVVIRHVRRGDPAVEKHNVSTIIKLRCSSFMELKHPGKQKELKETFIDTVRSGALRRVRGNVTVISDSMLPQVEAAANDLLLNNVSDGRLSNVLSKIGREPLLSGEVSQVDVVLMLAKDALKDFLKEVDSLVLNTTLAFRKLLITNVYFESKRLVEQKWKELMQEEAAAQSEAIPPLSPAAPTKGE
# TbREL1 confirm: TbREL1 inhibition, confirmation; TbREL1 RNA ligation, FRET fluorescence; inhibition, % at 9.66 µM; shares compounds with TbREL1 primary; actives 37% (n = 390); AID 1117282;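 active = mean inhibition across replicates above a set limit taken from the earlier primary screen, cut at about 11% in these data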
# Hits are given with their value; - = inactive.
SMILES,TbREL1 primary,others
O=C(c1cc2cc(Cl)ccc2o1)N1CCCC1,-,
COc1cccc(C(=O)NCCS(=O)(=O)NCc2ccc(Cl)cc2)c1,-,
COC(=O)[C@@]12C[C@@H](CC(=O)NCCC(C)C)C(=O)N(Cc3ccc4c(c3)OCO4)C1=CCC(C)(C)C2,-,
C=CCc1c(C)nc2cc(-c3ccc(C)cc3)[nH]n2c1=O,-,
C=CCOC(=O)N1CCC(NS(=O)(=O)c2ccc3c(c2)CCN3C(C)=O)CC1,-,
Cc1ccc(OCc2nnc(SCC(=O)Nc3ccc(OCc4ccccc4)cc3)n2-c2ccc(Cl)cc2)cc1,-,
COc1ccc2c(c1)NC(=O)[C@@]2(CCN1C(=O)c2ccccc2C1=O)c1[nH]c2ccccc2c1CCN1C(=O)c2ccccc2C1=O,-,
Cc1ccc(-n2nnnc2SCC(=O)c2c(N)n(C3CC3)c(=O)[nH]c2=O)cc1,-,
COC(=O)C1=C(C)N(Cc2cccc(C(F)(F)F)c2)C(=NCc2cc(OC)c(OC)c(OC)c2)NC1c1ccccc1C(F)(F)F (configuration not stated),14.4,TbREL1 confirm=18.6
O=C(NCCc1c[nH]c2ccccc12)OCc1cn(Cc2cccc(C(F)(F)F)c2)nn1,-,
CCCCN1CN2CCc3ccccc3C2CS1(=O)=O (configuration not stated),-,
COc1ccc(-c2noc(CCC(=O)O)n2)cc1,-,
COc1cc2c(cc1NC(=O)CSc1nnc(-c3cccnc3)n1-c1ccc(Br)cc1)oc1ccccc12,11.5,TbREL1 confirm=-
O=C(Cc1c[nH]c2ccccc12)Nc1ccc(Nc2cccnc2)c(-c2ccc(Cl)c(Cl)c2)c1,-,
CCOC(=O)N1CCN(C(=O)CSc2cc(C)nc3c(-c4ccccc4OC)c(C)nn23)CC1,13,TbREL1 confirm=-
COC(=O)C1=C(C)N(Cc2ccccc2C(F)(F)F)C(=NCc2ccc3c(c2)OCO3)NC1c1ccc(Cl)cc1 (configuration not stated),-,
O=C(CSc1nc2sc3c(c2c(=O)n1-c1ccc(Cl)cc1)CCCC3)c1ccccc1Cl,-,
CC(=O)/C(N=Nc1ccc(C(=O)O)cc1[N+](=O)[O-])=C(\C)O,12.3,TbREL1 confirm=-
COC(=O)[C@]12C[C@H](CC(=O)NCCCCc3ccccc3)C(=O)N(Cc3cccc4ccccc34)C1=C[C@H](C(C)(C)C)O[C@@H]2C,-,
CC1(c2nnnn2-c2ccc3c(c2)OCCO3)CSCC(=O)N1CCc1c[nH]c2ccccc12 (configuration not stated),-,
CC(=O)CCc1ccc(OCCCCN2CCC(Cc3ccccc3)CC2)cc1,-,
O=C(/C=C/c1ccc(Cl)cc1)NCCc1ccccc1,-,
CN(C)CCCN(C(=O)c1ccc(S(=O)(=O)N2CCc3ccccc32)cc1)c1nc2ccc(Cl)cc2s1,-,
CCC[C@H]1[C@@H](NC(=O)c2cccc(Cl)c2)CC[C@@]23CCCN2C(=O)CCC[C@@H]13,-,
CCOC(=O)c1c(C)n(C)c2ccc(OCC(N)=O)cc12,-,
SMILES,TbREL1 primary,others
O=C(NCc1ccccc1CN1CCCC1)c1cc2cc(Cl)ccc2o1,12,TbREL1 confirm=-
O=C(CSc1nnc(-c2ccncc2)n1-c1ccc(Cl)cc1)c1ccc(Cl)c(Cl)c1,-,
C=CCn1c(CCNC(=O)c2ccccc2F)nnc1SCC(=O)Nc1nc(C)cs1,-,
O=C(C1CCC1)N1CCc2cc(S(=O)(=O)C3CCN(Cc4ccc(F)cc4)CC3)ccc21,-,
O=C(Nc1ccccc1)Nc1nc2ncccn2c1-c1ccc(C(F)(F)F)cc1,-,
O=C(CSc1nnc(-c2ccco2)c(-c2ccco2)n1)c1ccccc1,12,TbREL1 confirm=13
COc1ccc(CN2C(=O)c3ccnn3CC2(C)c2nnnn2-c2c(C)cccc2C)cc1 (configuration not stated),-,
O=C(N[C@H](Cc1ccccc1)C(=O)NCc1cccc2ccccc12)[C@H]1O[C@@H](n2ccc(=O)[nH]c2=O)[C@H](O)[C@@H]1O,-,
O=C(NCc1cc(C(F)(F)F)cc(C(F)(F)F)c1)c1cc(-c2cc(F)ccc2OCC2CCCO2)n[nH]1 (configuration not stated),-,
CCn1c2ccccc2c2cc(NC(=O)COC(=O)c3ccccc3F)ccc21,-,
O=C(CCc1nc(-c2ccccc2F)no1)NCCc1ccc(F)cc1,-,
Cc1ccc(-n2c(SCC(=O)Nc3ccc(OCc4ccccc4)cc3)nnc2-c2ccccc2)cc1,-,
O=C(Nc1ccccc1)N1CCN(CCc2ccccc2)CC1,-,
Cc1ccc(S(=O)(=O)N2c3ccc(F)cc3C[C@H]2CSc2ccccc2)cc1,-,
O=C1CSc2ccc(C(=O)N3CCCC(C(=O)N4CCCN(Cc5ccccc5)CC4)C3)cc2N1 (configuration not stated),-,
O=C(OCC#CCSc1nnc(-c2ccccc2Cl)o1)c1ccc(F)cc1,-,
COc1ccc(N)cc1C#N,-,
CC(C)C[C@H](NC1(C(=O)NCCc2c[nH]c3ccccc23)CCC1)C(=O)NCCCc1ccccc1,-,
COc1cc(NC(=O)C2CCCN(S(=O)(=O)c3ccc(C)cc3)C2)cc(OC)c1 (configuration not stated),-,
O=C(/C=C/c1cccnc1)c1ccc([N+](=O)[O-])cc1,11,TbREL1 confirm=-
CN(C)CCOCCOc1ccccc1-c1ccccc1,15,TbREL1 confirm=-
O=S(=O)(c1ccc(F)cc1)N1CCC(c2nc3ccccc3o2)CC1,-,
CN1CCN(C(=O)/C=C/c2cn(-c3ccccc3)nc2-c2ccc3c(c2)OCCO3)CC1,-,
NS(=O)(=O)c1ccc(NC(=O)c2ccc(S(=O)(=O)N3CCOCC3)o2)cc1,-,
COC(=O)C1=C(C)N(Cc2ccccc2)C(=NCc2ccccc2)N[C@H]1c1ccccc1,-,
SMILES,TbREL1 primary,others
CC(=O)Nc1sc2c(c1-c1nc3ccccc3s1)CNC2,-,
COC(=O)C1=C(C)N(Cc2ccccc2C(F)(F)F)C(=NCc2ccccc2)NC1CCc1ccccc1 (configuration not stated),21,TbREL1 confirm=20
O=c1c2cc3cc4c(cc3nc2ncn1CCc1ccccc1)OCO4,15,TbREL1 confirm=-
COC(=O)C1=C(C)N(Cc2ccccc2)C(=S)N[C@H]1c1cccc(C(F)(F)F)c1,-,
O=C(NC1CCCCC1)C1CCCN(S(=O)(=O)c2cccc3cccnc23)C1 (configuration not stated),13,TbREL1 confirm=-
O=C(O)c1ccc(S(=O)(=O)c2ccc3c(c2)C(=O)N(CC2CCCO2)C3=O)cc1 (configuration not stated),-,
Cc1ccc(C(=O)NN2C(=O)c3ccc(S(=O)(=O)c4ccc(C(=O)O)cc4)cc3C2=O)cc1,-,
O=C(NCC1COCCO1)C1CCN(S(=O)(=O)c2cccs2)CC1 (configuration not stated),-,
C[C@@H](NCCCn1cnc2c(OCc3ccccc3)ncnc21)c1cccc2ccccc12,12.5,TbREL1 confirm=13.1
CCC(=O)Nc1ccc2c(c1)C(=O)c1ccccc1C2=O,14,TbREL1 confirm=-
CCCCC(=O)OCC(=O)Nc1ccc(OC(F)F)cc1,-,
COc1cccc(Nc2cc(C)nc3ccccc23)c1,-,
O=C(O)c1cc(Sc2ccc(Br)cc2)nc2ccccc12,-,
COc1ccc(/C=N\NC(=O)CN2CCN(Cc3ccccc3)CC2)cc1OCc1ccccc1,-,
O=C(NCC(c1ccccc1)c1ccccc1)[C@H](Cc1ccccc1)NC1(C(=O)NC2CCCCC2)CCCCCC1,12,TbREL1 confirm=-
Cc1ccc(NC(=O)C2CCN(S(=O)(=O)c3ccc4[nH]c(=O)oc4c3)CC2)cc1F,-,
CN(C(=O)c1cccc(NC(=O)Cc2ccc(NC(=O)C3CCCN(C(=O)C4CCC4)C3)cc2)c1)C1CCCCC1 (configuration not stated),-,
O=c1c2cc3ccccc3nc2ncn1CCc1ccc(Cl)cc1,-,
CC(=O)NC(c1cccs1)c1cc(F)c2cccnc2c1O (configuration not stated),-,
CCNC(=O)Nc1ccc2c(c1)C(=O)N(C)[C@H]1CC[C@@H](CC(=O)NCCN3CCCC3)O[C@@H]1CO2,-,
COc1ccc(N2C(=O)c3ccccc3NC(=O)C2C(=O)Nc2ccc3c(c2)OCCO3)cc1 (configuration not stated),-,
COc1ccc(-n2c(SCc3cccc4ccccc34)nnc2-c2ccccc2)cc1,-,

# Screens (PubChem BioAssay)
